# Measured values reported in PubChem BioAssay AID602342 (Broad Institute, 2012).
# Hit rate of the full screen: of about 340,000 compounds, about 1,000 (0.29%) were called active. The list comes from a sample in which actives are over-represented; it also holds similar structures and randomly drawn compounds. Values without a mark were called inactive.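 Rule for the calls: active = mean replicate activation score at least 90 and every replicate individually at or above 90; inconclusive = only one of the two criteria met; inactive = neither criterion met.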
# Assay: miR-122 Renilla sensor signal increase in Huh7, primary screen, miR-122 inhibitor project, cell-based, single point, plate reader (AID 602342);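 note: higher luciferase means less miR-122 activity so hits act as miR-122 inhibitors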
# Conditions: Huh7 miR-122 Renilla luciferase sensor, 48 h, stronger effect = higher value, neutral wells = 0, positive control = 100
smiles,measurement,setting,value
COc1ccccc1NC(=O)N1C[C@H]2[C@@H](c3ccccc31)[C@H](CO)N2Cc1ccc2c(c1)OCO2,activation (reporter increase),at 16.7 µM unless noted,28.6%
COc1ccc(C(=O)N2C[C@@H]3[C@H](c4ccccc42)[C@H](CO)N3Cc2ccc3c(c2)OCO3)cc1,activation (reporter increase),at 16.7 µM unless noted,247% (active)
COc1cccc(CN2[C@H](CO)[C@@H]3c4ccccc4N(C(=O)c4ccncc4)C[C@@H]32)c1,activation (reporter increase),at 16.7 µM unless noted,46.9%
O=C(c1ccncc1)N1C[C@H]2[C@@H](c3ccccc31)[C@H](CO)N2C(=O)c1ccccn1,activation (reporter increase),at 16.7 µM unless noted,-28.6%
C/C=C/c1ccc([C@H]2[C@@H](CO)N(S(C)(=O)=O)[C@@H]2CN(C)C(=O)CC)cc1,activation (reporter increase),at 16.7 µM unless noted,6.25%
CN1C(=O)c2cc(NS(=O)(=O)c3ccc(Cl)cc3)ccc2OC[C@@H]2O[C@H](CC(=O)O)CC[C@@H]21,activation (reporter increase),at 16.7 µM unless noted,5.56%
O=C(Nc1ccc2c(c1)[C@H]1C[C@@H](CC(=O)N3CCc4ccccc4C3)O[C@H](CO)[C@H]1O2)Nc1ccccc1F,activation (reporter increase),at 16.7 µM unless noted,-7.95%
CO[C@@H]1CN(C)C(=O)c2ccc(NS(=O)(=O)c3ccc(Cl)cc3)cc2OC[C@@H](C)N(C)C[C@H]1C,activation (reporter increase),at 16.7 µM unless noted,-8.17%
Cc1ccc(C(=O)Nc2ccccc2C(=O)NC2CCCCC2)cc1S(=O)(=O)N1CCOCC1,activation (reporter increase),at 16.7 µM unless noted,-2.85% [at 12.5 µM]
COC(=O)c1ccc(C(=O)Nc2cc(Cl)ccc2Cl)cc1NC(=O)c1ccccc1C,activation (reporter increase),at 16.7 µM unless noted,-1.04% [at 12.5 µM]
C=CCNC(=O)c1ccccc1NC(=O)c1ccc(Cl)c(S(=O)(=O)Nc2cccc(C)c2C)c1,activation (reporter increase),at 16.7 µM unless noted,155% [at 12.5 µM] (active)
CCC(=O)N(C)C[C@@H]1Oc2ncc(C#C[C@H](C)O)cc2C(=O)N([C@@H](C)CO)C[C@@H]1C,activation (reporter increase),at 16.7 µM unless noted,1.39%
Cc1ccccc1S(=O)(=O)N1C[C@H](O)COC[C@H]2O[C@H](CC(=O)N3CCCCC3)CC[C@@H]21,activation (reporter increase),at 16.7 µM unless noted,8.99%
Cc1cccc(NS(=O)(=O)c2ccc(-c3cnc(C4CC4)o3)cc2)c1,activation (reporter increase),at 16.7 µM unless noted,186% [at 12.5 µM] (active)
Cc1cccc(CNS(=O)(=O)c2ccc(-c3cnc(C4CC4)o3)cc2)c1,activation (reporter increase),at 16.7 µM unless noted,3.02% [at 12.5 µM]
COc1ccc(CNS(=O)(=O)c2ccc(-c3cnc(C4CC4)o3)cc2)cc1,activation (reporter increase),at 16.7 µM unless noted,-3.38% [at 12.5 µM]
C[C@@H]1CN([C@H](C)CO)C(=O)c2cccc(NS(=O)(=O)c3ccc(F)cc3)c2O[C@H]1CN(C)Cc1ccc(Oc2ccccc2)cc1,activation (reporter increase),at 16.7 µM unless noted,3.49%
O=C(NC1CCCC1)[C@H]1[C@H](CO)[C@H]2Cn3c(ccc(-c4ccccc4)c3=O)[C@H]2N1CCc1ccccc1,activation (reporter increase),at 16.7 µM unless noted,-0.306%
C[C@H](CO)N1C[C@H](C)[C@H](CN(C)C(=O)Nc2ccccc2C(F)(F)F)OCc2cn(nn2)CCCC1=O,activation (reporter increase),at 16.7 µM unless noted,-4.03%
Cn1c(=N)n(CC(O)c2cccs2)c2ccccc21 (stereo not drawn),activation (reporter increase),at 16.7 µM unless noted,-2.61% [at 12.5 µM]
N=c1n(Cc2ccc(Cl)cc2)c2ccccc2n1CC(O)c1ccco1 (stereo not drawn),activation (reporter increase),at 16.7 µM unless noted,262% [at 12.5 µM] (active)
C[C@H](CO)N1C[C@H](C)[C@@H](CN(C)C(=O)Nc2ccc3c(c2)OCO3)OCCCC[C@H](C)Oc2ccc(NC(=O)Nc3ccc(F)cc3)cc2C1=O,activation (reporter increase),at 16.7 µM unless noted,-4.3%
Cc1noc(C)c1S(=O)(=O)N(C)C[C@@H]1OCCCC[C@H](C)Oc2ccc(NC(=O)Nc3ccc4c(c3)OCO4)cc2C(=O)N([C@H](C)CO)C[C@H]1C,activation (reporter increase),at 16.7 µM unless noted,-8.18%
O=C(Nc1ccccc1)[C@@H]1[C@@H](CO)[C@@H]2Cn3c(cccc3=O)[C@@H]2N1C(=O)C1CC1,activation (reporter increase),at 16.7 µM unless noted,-0.104%
C[C@@H]1CN([C@H](C)CO)C(=O)c2cc(NC(=O)c3ccccc3)ccc2O[C@@H](C)CCCCO[C@H]1CN(C)C(=O)c1ccncc1,activation (reporter increase),at 16.7 µM unless noted,-8.54%
C[C@H](CO)N1C[C@H](C)[C@@H](CN(C)S(=O)(=O)c2ccc(F)cc2)Oc2ccc(NC(=O)CCC(F)(F)F)cc2C1=O,activation (reporter increase),at 12.5 µM,1.48%
same,activation (reporter increase),at 16.7 µM,-2.79%
COc1ccc(S(=O)(=O)N(C)C[C@@H]2Oc3ccc(NC(=O)CCC(F)(F)F)cc3C(=O)N([C@@H](C)CO)C[C@H]2C)cc1,activation (reporter increase),at 16.7 µM unless noted,-0.455%
Cc1ccc(S(=O)(=O)Nc2ccc3c(c2)CC(=O)N([C@@H](C)CO)C[C@H](C)[C@H](CN(C)Cc2ccc(C(=O)Nc4ccccc4N)cc2)O3)cc1,activation (reporter increase),at 16.7 µM unless noted,252% (active)
C[C@H]1CN([C@@H](C)CO)C(=O)Cc2cc(NS(=O)(=O)c3ccccc3)ccc2O[C@H]1CN(C)Cc1ccc(C(=O)Nc2ccccc2N)cc1,activation (reporter increase),at 16.7 µM unless noted,71.5%
C[C@H]1CN([C@@H](C)CO)C(=O)Cc2cc(NS(=O)(=O)c3ccccc3)ccc2O[C@@H]1CN(C)Cc1ccc(C(=O)Nc2ccccc2N)cc1,activation (reporter increase),at 16.7 µM unless noted,-6.43%
Cc1ccc(S(=O)(=O)N(C)C[C@H]2Oc3ccc(NC(=O)CCC(F)(F)F)cc3C(=O)N([C@@H](C)CO)C[C@H]2C)cc1,activation (reporter increase),at 16.7 µM unless noted,99.9% (active)
COCC(=O)Nc1ccc2c(c1)C(=O)N(C)[C@H]1CC[C@H](CC(=O)Nc3ccccc3)O[C@H]1CO2,activation (reporter increase),at 16.7 µM unless noted,1.21%
NCC[C@@H]1CC[C@@H](NC(=O)C2CCCC2)[C@H](CO)O1,activation (reporter increase),at 16.7 µM unless noted,-3.47%
CC(C)C#Cc1ccc([C@@H]2[C@@H](CO)N3CCCCN(C(=O)c4ccc5c(c4)OCO5)C[C@H]23)cc1,activation (reporter increase),at 16.7 µM unless noted,-24%
Cc1c(-c2ccccc2)cn2c1-c1ccc(C)n1CC2,activation (reporter increase),at 16.7 µM unless noted,248% [at 12.5 µM] (active)
C[C@H]1CCCCO[C@H](CN(C)S(=O)(=O)c2cn(C)cn2)[C@@H](C)CN([C@@H](C)CO)C(=O)c2cc(NC(=O)C3CCCCC3)ccc2O1,activation (reporter increase),at 16.7 µM unless noted,1.57%
CCCNC(=O)N(C)C[C@@H]1Oc2ncc(C#CC(C)C)cc2C(=O)N([C@H](C)CO)C[C@H]1C,activation (reporter increase),at 16.7 µM unless noted,-5.52%
CN1c2ccc(-c3ccccc3)cc2[C@H]2[C@H](CCN2C(=O)c2ccc3c(c2)OCO3)[C@H]1CO,activation (reporter increase),at 16.7 µM unless noted,72.9%
CC(C)CNS(=O)(=O)c1ccc(OCC(=O)Nc2ccc3c(c2)OCO3)c(Cl)c1,activation (reporter increase),at 16.7 µM unless noted,303% [at 12.5 µM] (active)
CC(C)CNS(=O)(=O)c1ccc(C(=O)Nc2ccc3c(c2)OCO3)cc1,activation (reporter increase),at 16.7 µM unless noted,39.9% [at 12.5 µM]
O=C(COc1ccc(Cl)cc1)Nc1ccc2c(c1)OCO2,activation (reporter increase),at 16.7 µM unless noted,-4.55% [at 12.5 µM]
C[C@H](CO)N1C[C@H](C)[C@H](CN(C)S(C)(=O)=O)Oc2ncc(C3=CCCCC3)cc2C1=O,activation (reporter increase),at 16.7 µM unless noted,2.67%
C[C@@H]1CCCCO[C@H](CN(C)C(=O)c2ccccc2)[C@H](C)CN([C@H](C)CO)C(=O)c2cc(N(C)C)ccc2O1,activation (reporter increase),at 16.7 µM unless noted,-6.07%
C[C@@H]1CN([C@H](C)CO)C(=O)Cc2cc(NS(=O)(=O)c3ccc(F)cc3)ccc2O[C@H]1CN(C)C,activation (reporter increase),at 16.7 µM unless noted,4.8%
CN1C[C@H]2[C@@H](c3ccccc31)[C@@H](CO)N2Cc1ccccc1,activation (reporter increase),at 16.7 µM unless noted,2.82%
CC(C)c1cc(C(=O)O)n[nH]1,activation (reporter increase),at 16.7 µM unless noted,143% [at 12.5 µM] (active)
COc1ccc(OC)c(S(=O)(=O)Nc2cccc(-c3ccc4nncn4n3)c2)c1,activation (reporter increase),at 16.7 µM unless noted,333% [at 12.5 µM] (active)
CC(C)NC(=O)N(C)C[C@H]1Oc2ncc(C#CC3CCCCC3)cc2C(=O)N([C@H](C)CO)C[C@@H]1C,activation (reporter increase),at 16.7 µM unless noted,-2.95%
CC(C)c1cc(C(=O)O)on1,activation (reporter increase),at 16.7 µM unless noted,8.11% [at 12.5 µM]
CC(C)NC(=O)Nc1ccc2c(c1)C(=O)N([C@H](C)CO)C[C@@H](C)[C@H](CN(C)S(C)(=O)=O)O2,activation (reporter increase),at 16.7 µM unless noted,3.33%
COCCn1c(SCC(=O)Nc2ccc3c(c2)CCC3)nc2ccccc2c1=O,activation (reporter increase),at 16.7 µM unless noted,1.43% [at 12.5 µM]
Cc1ccc(NS(=O)(=O)c2ccc(C(C)(C)C)cc2)cn1,activation (reporter increase),at 16.7 µM unless noted,23.7% [at 12.5 µM]
O=C(C[C@@H]1C[C@@H]2c3cc(NC(=O)c4ccc5c(c4)OCO5)ccc3O[C@@H]2[C@@H](CO)O1)NCC1CC1,activation (reporter increase),at 16.7 µM unless noted,-4.14%
CC(=O)N1[C@H](CO)[C@H]2c3ccccc3N(C(=O)c3ccc(F)cc3)C[C@H]21,activation (reporter increase),at 16.7 µM unless noted,-19.2%
CNC(=O)C[C@@H]1CC[C@H]2[C@H](COc3ccc(NC(=O)c4cccc(OC)c4)cc3C(=O)N2C)O1,activation (reporter increase),at 16.7 µM unless noted,-50%
CO[C@H]1CN(C)C(=O)c2cc(NS(=O)(=O)c3ccccc3)ccc2OC[C@H](C)N(C)C[C@@H]1C,activation (reporter increase),at 16.7 µM unless noted,0.654%
COCCn1c(SCC(=O)c2[nH]c(C)c(C(C)=O)c2C)nc2ccccc2c1=O,activation (reporter increase),at 16.7 µM unless noted,272% [at 12.5 µM] (active)
CCOc1ccc(C(=O)Nc2cccc(-c3ccc4nncn4n3)c2)cc1,activation (reporter increase),at 16.7 µM unless noted,-5.49% [at 12.5 µM]
CCC(=O)N(C)C[C@H]1Oc2cc(-c3ccc(C)cc3)ccc2S(=O)(=O)N([C@@H](C)CO)C[C@H]1C,activation (reporter increase),at 16.7 µM unless noted,-15.3%
COCCn1c(C)cc(C(=O)CSc2nc3ccccc3c(=O)n2C(C)COC)c1C (stereo not drawn),activation (reporter increase),at 16.7 µM unless noted,-1.04% [at 12.5 µM]
COc1ccc(OC)c(S(=O)(=O)Nc2c(C)nn(C)c2C)c1,activation (reporter increase),at 16.7 µM unless noted,21.9% [at 12.5 µM]
O=C(c1ccccc1F)N1C[C@H]2[C@@H](c3ccccc31)[C@@H](CO)N2C(=O)c1ccc(F)cc1,activation (reporter increase),at 16.7 µM unless noted,471% (active)
COc1ccc(NC(=O)N(C)C[C@@H]2Oc3ccc(NC(=O)Cc4cn(C)c5ccccc45)cc3CC(=O)N([C@@H](C)CO)C[C@H]2C)cc1,activation (reporter increase),at 16.7 µM unless noted,-1.9%
CO[C@H]1CN(C)C(=O)c2ccc(NC(=O)Cc3ccccc3)cc2OC[C@@H](C)N(C(C)=O)C[C@H]1C,activation (reporter increase),at 16.7 µM unless noted,-19.6%
Cc1ccc(S(=O)(=O)Nc2ccc3ncccc3c2)cc1,activation (reporter increase),at 16.7 µM unless noted,146% [at 12.5 µM] (active)
CCC(=O)N1[C@@H](CO)[C@@H]2c3ccccc3N(C(=O)c3ccccc3F)C[C@@H]21,activation (reporter increase),at 16.7 µM unless noted,-12.6%
O=S(=O)(Nc1ccc(Oc2ncccn2)c(Cl)c1)c1ccc(F)cc1,activation (reporter increase),at 16.7 µM unless noted,8.55% [at 12.5 µM]
